# Laboratory results published in the supplement of paper PMC3842684.
# Tested on: P. falciparum NF54-pfs16-GFP early (I-III) stage gametocytes
# Test: relative % inhibition of viable gametocyte number; higher = more gametocytocidal
# Conditions: 0.5 µM; stage: early (I-III) gametocyte; incubation 72 h
# Summary of the method: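 Early-stage (I/IIa, day 2) or late-stage (day 8) NF54 pfs16-GFP gametocytes were isolated by magnet and plated in 384-well poly-D-lysine imaging plates at 10% parasitaemia and 0.1% haematocrit, with compound in duplicate at 5 or 0.5 µM. After 72 h at 37°C under 5% CO2 and 5% O2, MitoTracker Red was added overnight. Confocal imaging scored elongated GFP objects whose MitoTracker signal passed a cut-off as viable gametocytes. Relative inhibition was normalised against vehicle and positive-control wells on the same plate.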
row,SMILES,relative % inhibition [%]
1,COc1ccc(Nc2nc(NCc3ccccc3)c3ccccc3n2)cc1,84.8
2,CCOc1cc2c(cc1OCC)C(c1cc(Cl)c(O)c(OCC)c1)NCC2 (stereo not drawn),8.41
3,CN(C)c1ccc(-c2nc3cc(N)ccc3[nH]2)cc1,-6.62
4,COc1ccc(CCN2C(=O)c3[nH]nc(-c4cc(Cl)c(C)cc4O)c3C2c2ccccc2F)cc1 (stereo not drawn),1.69
5,N=c1c2ccccc2nnn1-c1cccc(C(F)(F)F)c1,1.39
6,CC(=O)c1ccc(NC(=O)CSc2nc(-c3ccccc3Cl)ns2)cc1,3.99
7,Cc1ccc(C)c(Cn2c(N3CCC(C(=O)NCc4cccs4)CC3)nc3ccccc32)c1,13.8
8,CCN(CC)CCNc1ncnc2c1[nH]c1ccc(Br)cc12,-15.3
9,C[n+]1c2ccccc2nc2ccc(NCCO)cc21,6.83
10,O=C(Nc1ccc(N2CCN(Cc3ccccc3)CC2)cc1)c1cccs1,14.2
11,Cc1cccc(-n2ncc3c(=O)[nH]c(-n4nc(C)cc4NC(=O)c4cc5ccccc5o4)nc32)c1,-5.22
12,COc1cc(-c2nc(-c3ccccc3)c(-c3ccccc3)[nH]2)cc(OC)c1O,15.2
13,CCOc1ccccc1CN1CCc2nc3cc(C(C)(C)C)nn3c(O)c2C1,-6.1
14,CCN(CC)CCNc1ccnc2cc3ccccc3cc12,99.4
15,CCCCC(O)(c1ccc(Cl)cc1)C(CN1CCOCC1)c1ccc(Cl)cc1 (stereo not drawn),10.8
16,c1ccc(-c2ccc(-c3nc4ccccc4[nH]3)cc2)cc1,-4.6
17,CC1CN(C(=O)c2sc3ccccc3c2Cl)CC(C)O1 (stereo not drawn),-11.1
18,CC(C)(C)CC(C)(C)NCC(O)COc1ccc(Cl)cc1Cl (stereo not drawn),34.8
